Laboratory results taken from PubChem BioAssay (NCATS).
Records with an inconclusive call do not appear. Unmarked numbers belong to inactive results. The source made the active and inactive calls. Calls follow the shape of the dose curve; as a rule, active = well fitted curve in the direction sought with a large enough effect; inconclusive = small, poorly fitted or top-dose-only effect, or another doubt; inactive = no such curve, though single readings can be large; an effect the other way counts as inactive or inconclusive.

How the values were obtained:
[1] = qHTS for Inhibitors of Plasmodium falciparum (HB3) proliferation (AID 504318); also: nearly all actives have a fitted effect of over 60% in size
Method in brief: (§1)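 Parasite growth measured as SYBR Green DNA fluorescence (ex 485, em 535 nm) after overnight lysis following 72 h culture at 37 °C, 0.3% parasitemia, 2.5% hematocrit. Values normalized against DMSO and 0.29 uM artemisinin controls, with plate-stack correction.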

[2] = qHTS for Inhibitors of Plasmodium falciparum (7G8) proliferation (AID 504316); also: nearly all actives have a fitted effect of over 65% in size
Method in brief: as §1

[3] = qHTS for Inhibitors of Plasmodium falciparum (CP250) proliferation (AID 504320)
Method in brief: as §1
Potency is read from the fitted curve at half-maximal effect.

Structure (SMILES): COC(=O)C1=C(C(=O)OC)[C@@H]2N(Cc3ccccc3)c3ccccc3[C@@]23C[C@@H](C(=O)OC)N(S(=O)(=O)c2ccc(OC)cc2)C3=N1
- Potency [1]: 1900 nM (active)

Structure (SMILES): COC(=O)[C@@H]1CC[C@H](C)[C@@H](c2ccc(C)cc2)N1C(=O)c1ccc(C=NO[C@@H](C)c2cc(-c3c(C)cc(C)cc3C)no2)cc1
- Potency [2]: 1690 nM (active)
- Potency [3]: 1690 nM (active)

Structure (SMILES): CCN(CC)CCCN1C=C2C(=O)C(C)(OC(=O)c3cccs3)C(=O)C=C2C=C1CCCC(=O)OC (stereo not given)
- Potency [2]: inactive
- Potency [1]: inactive
